# Measurements as given in the supplement of paper PMC6555819.
# Experiments:
# Assay in all cases: PBM binding z-score (relative to random genomic background probes); higher = stronger binding; sequences stand for … in GC…GCGATTGACAGCGTAGAATGAAGG
# [1] = system: FXR:RXRa (NR concentration 270 nM, RXRa partner concentration 90 nM)
# Procedure, shortened: (§1)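 Ligand-free nuclear receptor dimers were bound for 1 h to custom Agilent 4×180K protein-binding microarrays. Detection used antibodies against each partner (one per run). Binding z-scores rest on regression-normalized fluorescence, with random background probes as the reference.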
# [2] = system: LXRa:RXRa (NR concentration 270 nM, RXRa partner concentration 90 nM)
# Procedure, shortened: as §1
# [3] = system: LXRa homodimer (NR concentration 270 nM)
# Procedure, shortened: as §1
# [4] = system: LXRb:RXRa (NR concentration 270 nM, RXRa partner concentration 90 nM)
# Procedure, shortened: as §1
# [5] = system: LXRb homodimer (NR concentration 270 nM)
# Procedure, shortened: as §1
# [6] = system: PPARa:RXRa (NR concentration 270 nM, RXRa partner concentration 90 nM)
# Procedure, shortened: as §1
# [7] = system: PPARg:RXRa (NR concentration 180 nM, RXRa partner concentration 90 nM)
# Procedure, shortened: as §1
# [8] = system: PPARg:RXRa 270nM:90nM, anti-RXR (NR concentration 270 nM, RXRa partner concentration 90 nM)
# Procedure, shortened: as §1
# [9] = system: PPARg:RXRa 30nM:10nM, anti-RXR (NR concentration 30 nM, RXRa partner concentration 10 nM)
# Procedure, shortened: as §1
# [10] = system: PPARg:RXRa 90nM:30nM, anti-RXR (NR concentration 90 nM, RXRa partner concentration 30 nM)
# Procedure, shortened: as §1
# [11] = system: PPARg:RXRa DBDmut IVT, anti-RXR (DBD mutation: RXRa K156A/R161A, NR concentration 270 nM, RXRa partner concentration 90 nM)
# Procedure, shortened: as §1
# [12] = system: PPARg:RXRa IVT, anti-PPARg (NR concentration 270 nM, RXRa partner concentration 90 nM)
# Procedure, shortened: as §1
# [13] = system: PPARg DBDmut:RXRa IVT, anti-PPARg (DBD mutation: PPARg1 K132A/R137A, NR concentration 270 nM, RXRa partner concentration 90 nM)
# Procedure, shortened: as §1
# [14] = system: PPARg DBDmut IVT, anti-PPARg (DBD mutation: PPARg1 K132A/R137A, NR concentration 270 nM)
# Procedure, shortened: as §1
# [15] = system: PPARg homodimer (NR concentration 180 nM)
# Procedure, shortened: as §1
# [16] = system: PXR:RXRa (NR concentration 270 nM, RXRa partner concentration 90 nM)
# Procedure, shortened: as §1
# [17] = system: PXR homodimer (NR concentration 270 nM)
# Procedure, shortened: as §1
# [18] = system: RARa:RXR (NR concentration 270 nM, RXRa partner concentration 90 nM)
# Procedure, shortened: as §1
# [19] = system: RARa homodimer (NR concentration 270 nM)
# Procedure, shortened: as §1
# [20] = system: RARb:RXRa (NR concentration 270 nM, RXRa partner concentration 90 nM)
# Procedure, shortened: as §1
Sequence,PBM binding z-score [1],PBM binding z-score [2],PBM binding z-score [3],PBM binding z-score [4],PBM binding z-score [5],PBM binding z-score [6],PBM binding z-score [7],PBM binding z-score [8],PBM binding z-score [9],PBM binding z-score [10],PBM binding z-score [11],PBM binding z-score [12],PBM binding z-score [13],PBM binding z-score [14],PBM binding z-score [15],PBM binding z-score [16],PBM binding z-score [17],PBM binding z-score [18],PBM binding z-score [19],PBM binding z-score [20]
ATCGAAACGTCGTGAGGTGAGTATACAGAAAGGC,-0.206,-0.348,-0.532,-0.359,-0.538,-0.0386,0.851,-0.286,-0.051,0.0788,-0.959,0.149,1.07,-0.047,-0.199,-0.306,-0.433,0.0512,-0.494,-0.0846
CCTTACGGGTCAAGGTTGTAGCACGGGTGGTACG,4.89,3.37,-0.181,2.48,-0.0387,4.68,4.01,4.21,1.2,3,0.974,3.06,0.572,-0.462,1.93,2.61,-0.423,3.82,-0.14,3.86
GCTGCTAGGTCAACTGATGGTGAGCTAAAGCTCG,4.47,2.63,-0.169,1.71,-0.179,3.57,2.57,3.02,0.564,2.06,5.09,4.15,-0.747,-0.586,1.16,1.22,-0.899,2.11,-0.283,4.28
ACTCGGAGGACAAAGGTCACAGCTACGCCAGTGA,5.25,5.76,3.07,4.75,0.774,5.97,9.11,7.86,6.87,8.74,1.61,4.71,0.569,-0.0483,5.62,5.5,0.867,6.75,3.36,5.12
CCTACTGGGCCATTCAGAGGTTATTGATCATATG,0.119,0.693,0.815,0.664,-0.334,1.55,0.601,1.23,0.0553,0.458,4.41,3.71,0.418,0.252,0.658,0.724,0.159,0.877,0.171,0.712
CCTTACGGGTAACTCCAGGTTATAGCATCGGAGT,0.565,7.03,3.25,4.13,0.0113,0.572,0.317,0.049,-0.487,-0.0126,0.404,0.565,0.241,-0.665,0.705,0.705,0.14,0.64,0.018,0.315
TCTGCTATGTCAACGATGGTCAGCTAATCTGCTA,-0.367,-0.339,-1.07,-0.513,-0.553,-0.269,-0.313,0.46,1.01,0.668,0.814,-0.00611,0.00527,-0.18,-1.25,-0.217,-1.19,-0.446,-1.27,0.575
TAGCCTAGGTCATTGGGCCAGTATAGTACGCATC,4.22,3.49,0.558,2.36,0.375,3.82,3.56,3.65,0.801,2.75,2.86,3.89,0.41,0.0888,0.963,1.58,-0.104,2.17,-0.237,3.59
TCTGCTAGGTCAGGTGGTCAGCTAACGAGCTGCC,1.39,0.774,-0.474,0.66,0.161,1.89,1.01,2.36,1.38,1.98,2.43,2.96,-0.185,-0.486,-0.444,0.451,-0.687,1.18,-1.1,3.38
CCTACTGGGCCACGAAAGGTCCTTGATTCAGTGA,-0.183,-0.157,-0.498,-0.372,-0.947,1.21,1.24,1.23,-0.391,0.635,5.26,4.89,-0.745,-0.678,-0.351,-0.149,-0.492,0.131,-0.655,0.686
CCTTACGGGTCACTGACAGGTCATAGCATTTGGA,5.83,5.72,2.3,4.51,-0.00143,5.36,4.81,5.35,2.02,4.03,3.69,3.99,0.0751,0.785,4.06,5.34,0.53,6.69,1.34,4.53
CCTTACGGGTCACTCCATGTTATAGCATCGGAGT,4.2,4.36,-0.0151,2.66,0.251,4.37,3.24,3.49,0.894,2.33,2.24,3.12,0.606,0.266,2.26,2.73,0.163,3.26,0.537,3.59
CCTACTGGGCCAAAAAGGTAATTGATGCCGATAA,-0.234,-0.225,-0.561,-0.28,-0.84,0.543,0.593,1.19,-0.018,0.799,3.15,2.69,0.336,-0.668,-0.39,-0.331,-0.647,0.114,0.142,0.108
CCTCGGAGGACAACAGGAGGTCAAAGCTGCCAGA,2.61,4.28,5.15,3.51,0.0871,3.68,1.17,1.56,-0.109,0.958,0.133,1.07,-0.509,-2.06,2.31,4.04,1.35,4.12,0.524,3.25
